High-throughput results as filed in PubChem.
Only some compounds are listed: those with a hit (about 2.2% of all), similar ones and a draw of the others.
ERG Ets-DNA blk – ERG Ets/DNA interaction inhibition; P11308; 370,000 tested, 0.028% active; Potency, µM (doses to about 76.9 µM), for the others: at the highest dose FP activity, negative = inhibition, most hits filed as inhibitors; fluorescence polarization, His-ERG Ets domain / labelled DNA; AID 624246; active = well fitted inhibition curve with a large enough effect in the polarisation, with a control signal flat; inconclusive = small, poorly fitted or top-dose-only effect, or effect the other way, or a change in a side signal; inactive = no such curve, though single readings can be large or run the other way; the % refers to the polarisation;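 also: polarization taken with two DNA probes labelled with fluorescein and Texas red; % of control where 0% means no effect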
Target sequence (P11308 whole entry, looked up, the tested form may be a part): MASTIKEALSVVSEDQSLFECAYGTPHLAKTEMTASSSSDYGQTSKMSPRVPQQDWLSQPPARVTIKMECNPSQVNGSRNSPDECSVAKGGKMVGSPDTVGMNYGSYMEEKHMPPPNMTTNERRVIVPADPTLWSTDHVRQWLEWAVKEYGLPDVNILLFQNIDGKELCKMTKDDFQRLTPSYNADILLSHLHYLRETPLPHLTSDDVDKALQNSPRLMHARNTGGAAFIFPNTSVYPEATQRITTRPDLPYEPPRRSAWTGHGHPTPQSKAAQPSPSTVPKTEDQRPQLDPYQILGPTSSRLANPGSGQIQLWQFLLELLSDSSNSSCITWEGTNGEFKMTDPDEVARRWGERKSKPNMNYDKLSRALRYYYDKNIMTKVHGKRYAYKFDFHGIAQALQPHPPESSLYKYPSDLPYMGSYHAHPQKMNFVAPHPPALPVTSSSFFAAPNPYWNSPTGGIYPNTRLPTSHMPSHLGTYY
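His-tagged ERG Ets domain (1 uM in the protein solution; 300mM KCl, 50mM Tris-HCl, 1mM EDTA, 1mM DTT, pH 7.5) received compound, then a probe mix of 5 nM fluorescein-DNA and 100nM Texas-615-DNA. Fluorescence polarization was read for both dyes.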
Abeta rescue – compounds reversing amyloid beta toxicity in yeast | yeast expressing A-beta42, growth rescue, OD600, 48 h; response scale: 0% DMSO, 100% iron-clioquinol control | Potency, µM (top dose mostly 46.1 µM), hits mostly activators | 410,000 tested, 0.063% active | AID 1347071; also: nearly all actives have a fitted effect of over 55% in size
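Yeast A-beta toxicity model in growth medium with pinned compounds, 48 h at 30 C; growth read as absorbance at 600 nm. Normalized to FeCl3/clioquinol equimolar mix (positive) and DMSO (negative).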
Mito fusion yeast – blocks mitochondrial division or promotes mitochondrial fusion. AID 485298. 320,000 tested, 0.23% active. Potency, µM (top dose mostly 46.1 µM), for inactives: at the highest dose growth rescue (activation), usual class: activators. S. cerevisiae fusion-defective mutant growth rescue, CellTiterGlo 48 h; also: % of control where 0% means no effect; nearly all actives have a fitted effect of over 45% in size
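Temperature-sensitive fusion-defective S. cerevisiae (e.g. fzo1-1, mgm1-5) were grown with compound in YPEG medium (3% ethanol, 3% glycerol) for 48 hours at 37C. Growth rescue was measured as viability by CellTiterGlo luminescence after 10 minutes at ambient.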
TDP-43 yeast inh – TDP-43 toxicity inhibition in yeast; TDP-43 expressing yeast growth rescue, BacTiter-Glo, 24 h; Potency, µM (series often up to 46.1 µM), for inactives: at the top dose growth rescue (activation), actives largely listed as activators; 410,000 tested, 1.8% active; also: % of control where 0% means no effect; nearly all actives have a fitted effect of over 50% in size
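In this qHTS, compounds that restore growth of yeast expressing TDP-43 appear as activators. Cells (OD600=0.02, galactose medium, raffinose-pregrown) are incubated with compound 24 hr at 30 deg C and growth is quantified by BacTiter-Glo.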
aSyn rescue – alpha-synuclein toxicity inhibition in yeast; Potency, µM (doses to about 46.1 µM), without a hit: at the top dose growth rescue (activation), usual class: activators; 370,000 tested, 0.14% active; Yeast expressing alpha-synuclein, growth rescue, BacTiter-Glo, 24 h; also: % of control where 0% means no effect; nearly all actives have a fitted effect of over 65% in size
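Screening used galactose-induced yeast with toxic alpha-synuclein levels, exposed to compound for 24 hr at 30 deg C. Cell growth, read with BacTiter-Glo luminescence, gave the measured signal.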
FUS suppressor – FUS proteinopathy suppression in yeast; S. cerevisiae FUS-expressing, growth rescue, OD600, 24 h; Potency, µM (top dose mostly 76.6 µM), hits mostly activators; 390,000 tested, 0.24% active;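 also: plate controls were DMSO vehicle for no effect and reference control for full effect; nearly all actives have a fitted effect of over 55% in size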
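Galactose (2%) drives FUS expression in yeast precultured in raffinose; seeding density OD 0.005. Test compounds incubated 24hr at 30C and 99% humidity before absorbance at 600 nm was measured.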
* = called active by the depositor; i = inactive; u = inconclusive; x = no result shown; [ ] = remark or other dose. Unless noted, calls follow the shape of the dose curve; as a rule, active = well fitted curve in the direction sought with a large enough effect; inconclusive = small, poorly fitted or top-dose-only effect, or another doubt; inactive = no such curve, though single readings can be large; an effect the other way counts as inactive or inconclusive. Potency is read from the fitted curve at half-maximal effect.

SMILES	ERG Ets-DNA blk	Abeta rescue	Mito fusion yeast	TDP-43 yeast inh	aSyn rescue	FUS suppressor
Cc1cc2nc(-c3cccc(Cl)c3)c(Cc3cccc(Cl)c3)n2c(C)c1Br	x	i	x	u	3%	i
O=C(Cc1ccccc1)N1CCC(Oc2cccnc2)CC1	x	x	x	x	x	i
O=C(COc1ccccc1)Nc1nnc(-c2ccccc2)o1	-7%	u	1%	u	20µM*	i
S=C(NCc1ccc(Cl)cc1)Nc1ccccc1	0%	13µM*	-5%	u	9%	i
O=C(c1ccccc1)c1coc2ccc(O)c(Cl)c12	-5%	i	25%	u	12%	i
Cc1ccc(NC(=O)c2oc3ccc4c(c3c2C)C(=O)CC(C)(C)O4)c(C)c1	-5%	i	x	11%	x	i
COc1ccc([C@H]2CC(=O)C=C(c3ccc4c(c3)OCCO4)C2)cc1	-4%	i	u	u	0%	i
Nc1nn(-c2ccccc2)c(N)c1N=Nc1ccccc1F	5%	i	6%	13µM*	-26%	i
CCOc1ccccc1NC(=O)CN1C(=O)COc2ccc(S(=O)(=O)N3CCCCC3)cc21	3%	i	x	17%	x	i
Cc1cc(C)cc(NS(=O)(=O)c2ccc(-c3cnc(C4CC4)o3)cc2)c1	11%	i	8%	u	u	u
CN1CCC(N(C)C(=O)c2sc3cc(F)ccc3c2Cl)CC1	-16%	i	3%	6%	-6%	i
O=C(c1ccc(Br)o1)N1CCN(c2ccc(F)cc2)CC1	6%	i	9%	13µM*	8%	i
Cc1ccc(C(=O)O/N=C2\CCCc3ccccc32)cc1	-3%	i	-1%	24%	x	i
C=CCSc1nnc2c(n1)[nH]c1c(C)cccc12	x	i	4%	11µM*	-30%	i
CC(=O)c1c(C)nc(C)nc1NC(=O)Cc1ccccc1	-5%	i	3%	2%	0%	i
COc1ccc(Nc2nnc(SCC(=O)/C=C3/N(C)c4ccccc4C3(C)C)s2)cc1	1%	i	u	11µM*	14%	x
COc1cc2c(C(=O)N3CCN(c4cc(Cl)ccc4C)CC3)cn(CC(C)C)c(=O)c2cc1OC	0%	i	x	6%	x	i
O=C1CSC(c2ccc(Cl)cc2)N1c1cccnc1 (centres undefined)	-15%	i	-2%	-18%	28%	i
Cc1cn(C)c(CC(=O)N2CCN(c3cccc(C(F)(F)F)c3)CC2)c1C(=O)O	-6%	i	x	9%	x	i
COc1ccc(N=Nc2nc3ccc(Br)cc3n2C)cc1	-2%	i	-5%	13µM*	-15%	i
COc1ccc(CN2C(=O)NC3(CCCCC3)C2=O)cc1F	1%	i	2%	22%	4%	i
CC1(C(=O)NS(=O)(=O)c2ccc(C#N)cc2)CCN1C(=O)C1(c2ccc(Cl)cc2)CCC1 (centres undefined)	x	i	x	24%	-4%	i
CCc1ccc(C(=O)c2cn(Cc3ccc(F)cc3)c3cc(OC)c(OC)cc3c2=O)cc1	-2%	i	x	u	x	35µM*
CCC(C)c1ccc(NC(=S)NCCn2cc(Br)cn2)cc1 (centres undefined)	11%	10µM*	-1%	-3%[0.397 µM]	-1%	i
Cc1cccc(C(=O)NC(=S)N2CCc3ccccc3C2)c1	2%	u	29%	20µM*	-2%	i
SMILES	ERG Ets-DNA blk	Abeta rescue	Mito fusion yeast	TDP-43 yeast inh	aSyn rescue	FUS suppressor
O=C(O)CSc1cccc[n+]1[O-]	-3%	i	-4%	12%	2%	i
O=C(Nc1ccc(F)c(Cl)c1)c1cc(C2CCCCN2C(=O)C2CC2)on1 (centres undefined)	x	i	x	10%	-4%	i
COc1ccc2sc(-c3ccccc3OC)c(C#CCCO)c2c1	-6%	i	25%	20µM*	-12%	i
CC1CC(C)(C)N(C(=O)NC2CCCCC2)c2ccccc21 (centres undefined)	x	i	0%	14µM*	-8%	x
Clc1ccc(N2O[C@H]3C=C[C@@H]2C3)nc1	x	i	x	-8%	-2%	i
COc1ccc(-c2nnc(SCC(=O)N/N=C(\C)c3ccc(-c4ccccc4)cc3)n2-c2ccc(C)cc2)cc1	x	x	x	x	x	i
CCc1ccc(-c2c(C)sc(NC(C)=O)c2C(N)=O)cc1	-5%	i	1%	16µM*	1%	i
Cc1nc([N+](=O)[O-])c(Br)n1CC(=O)c1ccc2ccccc2c1	3%	i	-4%	16µM*	1%	14µM*
C(=C\c1ccnc2ccccc12)/c1ccc(N2CCOCC2)cc1	x	x	x	x	-31%	x
CN1c2ccccc2-c2nc3ccccc3n2C1c1cccs1 (centres undefined)	8%	i	u	7.1µM*	-35%	i
CC(C)Sc1nc(N)nc(-c2cccs2)c1C#N	-7%	i[9.22 µM]	u	18µM*	0%	i
COc1cccc(-n2ccnc2SCC(=O)Nc2cccc(C)c2C)c1	2%	i	x	16µM*	2%	i
CCC(C)(O)c1[nH]c2ccc(C(F)(F)F)cc2c1C (centres undefined)	6%	14µM*	-6%	18µM*	0%	i
CC(c1ccccc1)n1cc2c(c1-c1ccccc1Br)c(=O)n(C)c(=O)n2C (centres undefined)	9%	i	x	14µM*	x	u
O=C(CN1CCCN(S(=O)(=O)c2ccc(F)cc2)CC1)Nc1cccc(F)c1	-9%	i	12%	-16%	-7%	i
CCOC(=O)c1c(NC(=O)CSc2cn(CCNC(=O)c3ccc(OC)cc3)c3ccccc23)sc2c1CCC2	0%	i	x	20%	x	u
Cc1ccccc1N1CCN(C(=S)c2ccccc2)CC1	2%	i	16%	11µM*	-3%	x
CCCCC(=O)Nc1cccc(-c2nc3ccccc3s2)c1	3%	i	x	13%	x	i
